Bioassay records: PubChem, National Center for Advancing Translational Sciences (NCATS)
ELG1 genotoxic – qHTS screen for small molecules that induce genotoxicity in human embryonic kidney (HEK293T) cells expressing luciferase-tagged ELG1. HEK293T ELG1-luciferase reporter, luminescence, 16 h. Potency, µM (series often up to 46 µM), for the others: at the top dose activity change, positive = activation, most hits filed as activators. hit rate 1.3% among 330,000. AID 504466, 2011; further: % of control where 0% means no effect; nearly all actives have a fitted effect of over 60% in size
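Reporter readout depends on ELG1 protein level, which increases with genetic stress. After 16 hr compound exposure at 37 °C, luciferase activity was quantified using ONE-Glo.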
SMN2 splice up – qHTS Assay for Enhancers of SMN2 Splice Variant Expression; HEK293 SMN2-luciferase splicing reporter, luminescence, 30-36 h; Potency, µM (titrated, usually from 46.1 µM), for inactives: at the highest dose activity change, positive = activation, usual class: activators; hit rate 2.8% among 210,000; further: % of control where 0% means no effect; nearly all actives have a fitted effect of over 55% in size
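HEK293 cells carry an SMN2 […]–luciferase reporter in which exon 7 inclusion puts luciferase in frame. Cells were plated 10-12 h before compound addition, then incubated 30-36 h at 37C. ONE-Glo luminescence was read; sodium butyrate at 4.5 mM final served as control.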
NPC1 promoter act – qHTS Assay for NPC1 Promoter Activators; Huh7 NPC1 promoter luciferase reporter, 24 h; Potency, µM (titrated, usually from 9.22 µM), inactives show top-dose activation, hits mostly activators; hit rate 2.4% among 320,000; further: % of control where 0% means no effect; nearly all actives have a fitted effect of over 60% in size
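Cells: Huh7 expressing luciferase under the NPC1 promoter, 1500/well. Seeded 2 h, compound added, incubated 24 h at 37 °C. Luciferase reagent, 10 min ambient, then luminescence.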
FLuc counter – qHTS profiling assay for firefly luciferase inhibitor/activator using purifed enzyme and Km concentrations of substrates (counterscreen for miR-21 project) | Potency, µM (doses to about 57.5 µM), without a hit: top-dose activity change, negative = inhibition, most hits filed as inhibitors | hit rate 6.9% among 360,000 | Luciferin 4-monooxygenase (Photinus pyralis), P08659 | AID 588342, 2011 | purified FLuc, Km substrates, luminescence inhibition;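 further: plate controls were vehicle for no effect and reference inhibitor for full effect; nearly all actives have a fitted effect of over 55% in size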
Target sequence (P08659 whole entry, looked up): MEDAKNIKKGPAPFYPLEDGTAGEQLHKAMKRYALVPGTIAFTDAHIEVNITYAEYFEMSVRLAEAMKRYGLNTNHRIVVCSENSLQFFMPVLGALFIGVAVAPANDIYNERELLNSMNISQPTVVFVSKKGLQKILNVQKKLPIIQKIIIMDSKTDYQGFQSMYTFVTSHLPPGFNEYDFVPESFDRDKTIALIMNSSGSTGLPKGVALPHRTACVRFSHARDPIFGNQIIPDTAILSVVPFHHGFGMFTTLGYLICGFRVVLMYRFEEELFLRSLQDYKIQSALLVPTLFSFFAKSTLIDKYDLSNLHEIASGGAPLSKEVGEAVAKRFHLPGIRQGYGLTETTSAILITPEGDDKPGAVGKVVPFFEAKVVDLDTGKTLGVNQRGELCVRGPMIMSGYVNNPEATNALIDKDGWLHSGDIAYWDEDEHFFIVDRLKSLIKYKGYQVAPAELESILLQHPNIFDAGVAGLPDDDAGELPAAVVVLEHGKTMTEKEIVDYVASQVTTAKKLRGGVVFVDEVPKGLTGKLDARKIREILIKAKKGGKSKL
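Biochemical qHTS of compounds, final roughly 60 µM downward over six points, against 10 nM purified firefly luciferase using Km concentrations of substrates (10 uM D-luciferin, 10 uM ATP) in Tris acetate pH 7.5 buffer; luminescence output.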
Luc counter – Counterscreen for Luciferase (Kinase-Glo TM) Inhibition; Kinase-Glo luciferase, ATP luminescence, 8 min; hit rate 0.28% among 200,000; Potency, µM (series often up to 38.3 µM), for the others: at the highest dose activity change, negative = inhibition, usual class: inhibitors; AID 1379, 2008; Luciferin 4-monooxygenase (Photuris pensylvanica), Q27757; further: on the % scale 0 is the no-effect control and ±100 the full control effect; nearly all actives have a fitted effect of over 60% in size
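Recombinant Kinase-Glo luciferase, 10 uM ATP (linear range), luciferin; imidazole pH 7.2 / KCl / MgCl2 / Tween / BSA buffer; 8 min RT; luminescence.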
Rab9 promoter act – qHTS Assay for Rab9 Promoter Activators | hit rate 2.8% among 320,000 | Huh7 Rab9 promoter-luciferase reporter, luminescence, 24 h | Potency, µM (doses to about 9.22 µM), for the others: at the highest dose activation, negative = inhibition, hits mostly activators; further: % of control where 0% means no effect; nearly all actives have a fitted effect of over 60% in size
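Cell-based reporter: Huh7 stable for Rab9 promoter-driven luciferase, plated in reduced-serum medium with 10% FBS at 1500 cells/well, compound-treated 24 h at 37 °C, luminescence read after 10 min reagent.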
Numbers without * were called inactive. Sampled rows, rich in hits. Any-hit rate of the full collection: about 7.4%. The call rests on the fitted dose curve; in most records, active means well fitted curve in the direction sought with a large enough effect; inconclusive means small, poorly fitted or top-dose-only effect, or another doubt; inactive means no such curve, though single readings can be large; an effect the other way counts as inactive or inconclusive. Potency means the concentration at half of the fitted maximal effect.

How did COc1ccccc1/C=C\C=N\NC(=O)CCn1nnc2ccccc21 do in these assays?
ELG1 genotoxic: -3%; SMN2 splice up: 10%; NPC1 promoter act: 8%; FLuc counter: -18%; Luc counter: 1%; Rab9 promoter act: -3%

Results for COc1cccc(-c2nccc(-n3ccnc3)n2)c1 ?
SMN2 splice up: 13µM*; Luc counter: -4%

How did COc1ccc(NC(=O)c2cccnc2Nc2ccc(OC)cc2)cc1 do in these assays?
ELG1 genotoxic: -2%; SMN2 splice up: -4%; NPC1 promoter act: -5%; FLuc counter: inconclusive; Luc counter: -4%; Rab9 promoter act: 7%

How did CS(=O)(=O)c1ccc2nc(NC(=O)c3cccc(NS(=O)(=O)c4ccc(F)c(F)c4)c3)sc2c1 do in these assays?
ELG1 genotoxic: -2%; SMN2 splice up: -1%; NPC1 promoter act: 12%; FLuc counter: 24µM*; Luc counter: -2%; Rab9 promoter act: 1%

How did Cc1ccc(/C=C/C(=O)Nc2ccccc2C(N)=O)cc1 do in these assays?
ELG1 genotoxic: inconclusive; SMN2 splice up: 3.5µM*; NPC1 promoter act: 2.8µM*; FLuc counter: 0.85µM*; Luc counter: -22%; Rab9 promoter act: 1.4µM*

What do the screens show for `Cc1occc1C(=O)Nc1ccc2c(c1)OCO2`?
ELG1 genotoxic: 21µM*; SMN2 splice up: 13µM*; NPC1 promoter act: 3.5µM*; FLuc counter: 24µM*; Luc counter: inconclusive; Rab9 promoter act: 2.8µM*

Results for CCOC(=O)c1sc(=NC(=O)c2ccc(Cl)s2)n(C)c1C ?
ELG1 genotoxic: 1.2µM*; SMN2 splice up: 7.9µM*; NPC1 promoter act: inconclusive; FLuc counter: 0.67µM*; Luc counter: -2%; Rab9 promoter act: inconclusive

How did CC(C)(C)c1ccc(Oc2ccc(NC(=O)c3ccccc3C(=O)O)cn2)cc1 do in these assays?
ELG1 genotoxic: -6%; NPC1 promoter act: -1%; FLuc counter: 19µM*; Rab9 promoter act: -1%

What do the screens show for `COc1ccc(-c2cn3ccccc3n2)cc1OC`?
ELG1 genotoxic: inconclusive; SMN2 splice up: 18µM*; NPC1 promoter act: 3.2µM*; FLuc counter: 3.4µM*; Luc counter: 11µM*; Rab9 promoter act: 3.2µM*

Results for O=C(Nc1ccc(N2CCCC2)cc1)C(c1ccccc1)c1ccccc1 ?
ELG1 genotoxic: 3%; SMN2 splice up: -13%; NPC1 promoter act: -2%; FLuc counter: 3%; Luc counter: 2%; Rab9 promoter act: -4%

Results for O=C(CCN1C(=O)/C(=C/c2ccc(F)cc2)SC1=S)Nc1cc([N+](=O)[O-])ccc1O ?
ELG1 genotoxic: -4%; NPC1 promoter act: 0%; FLuc counter: 12µM*; Rab9 promoter act: 6%

How did CCN1/C(=C\C=C(C(C)=O)C(C)=O)Sc2ccccc21 do in these assays?
ELG1 genotoxic: 19%; SMN2 splice up: 17%; NPC1 promoter act: -8%; FLuc counter: -18%; Luc counter: -1%; Rab9 promoter act: -2%

Results for CC1=NN(c2ccccc2)C(=O)C1N=Nc1ccccc1 (stereo not drawn) ?
ELG1 genotoxic: inconclusive; SMN2 splice up: 14µM*; NPC1 promoter act: inconclusive; FLuc counter: 2.4µM*; Luc counter: -2%; Rab9 promoter act: inconclusive

What do the screens show for `COc1ccc2oc(=O)c(C(=O)N3CCN(c4ccccc4C)CC3)cc2c1`?
ELG1 genotoxic: 9.2µM*; SMN2 splice up: 14µM*; NPC1 promoter act: 18%; FLuc counter: 13µM*; Luc counter: -3%; Rab9 promoter act: 27%

What do the screens show for `O=C(CSCc1cccc(Cl)c1)N/N=C/c1ccc(OCC(=O)N2CCCCC2)cc1`?
ELG1 genotoxic: -2%; SMN2 splice up: -48%; NPC1 promoter act: -2%; FLuc counter: 2%; Luc counter: -2%; Rab9 promoter act: 0%

How did O=[N+]([O-])c1ccccc1S(=O)(=O)Nc1ccc(-c2ccc3nncn3n2)cc1 do in these assays?
ELG1 genotoxic: -1%; NPC1 promoter act: 0%; FLuc counter: 3%; Rab9 promoter act: -5%

How did COc1ccc(CNC(=O)CCc2c(C)nn(-c3ccc(N4CCCCC4)nn3)c2C)c(OC)c1 do in these assays?
FLuc counter: -12%

What do the screens show for `Cc1cc2ncc(C(=O)Nc3ccsc3C(=O)O)c(C)n2n1`?
ELG1 genotoxic: inconclusive; SMN2 splice up: -2%; NPC1 promoter act: inconclusive; FLuc counter: 12µM*; Luc counter: 2%; Rab9 promoter act: inconclusive

Results for Cc1ccc(-c2cn3c(=O)cc(C)[nH]c3n2)cc1 ?
ELG1 genotoxic: inconclusive; SMN2 splice up: 10µM*; NPC1 promoter act: 1.6µM*; FLuc counter: 0.85µM*; Luc counter: -6%; Rab9 promoter act: 0.79µM*

How did N#Cc1c(Cl)nsc1NCCN1CCOCC1 do in these assays?
ELG1 genotoxic: -4%; NPC1 promoter act: -3%; FLuc counter: 0%; Rab9 promoter act: -4%

Results for Cc1ccc(-c2nnc(SCC#CCOC(=O)c3cccs3)o2)cc1 ?
ELG1 genotoxic: 12%; SMN2 splice up: 6%; NPC1 promoter act: 18%; FLuc counter: 19µM*; Luc counter: -4%; Rab9 promoter act: 20%

How did C/C(=N\Nc1ccc(F)cc1F)c1cccs1 do in these assays?
ELG1 genotoxic: inconclusive; SMN2 splice up: -3%; NPC1 promoter act: 6%; FLuc counter: 19µM*; Luc counter: 2%; Rab9 promoter act: 23%

How did NS(=O)(=O)c1cccc(NC(=O)Cn2nc(C(=O)O)c3ccccc3c2=O)c1 do in these assays?
ELG1 genotoxic: -1%; NPC1 promoter act: inconclusive; FLuc counter: 0%; Rab9 promoter act: -5%

How did O=C(O/N=C1/CCCc2occc21)c1ccc(F)cc1 do in these assays?
ELG1 genotoxic: -1%; SMN2 splice up: 0%; NPC1 promoter act: -5%; FLuc counter: 1.9µM*; Luc counter: inconclusive; Rab9 promoter act: 2%

What do the screens show for `C(=N\N=C\c1ccncc1)/c1ccncc1`?
ELG1 genotoxic: 5%; NPC1 promoter act: -3%; FLuc counter: -8%; Rab9 promoter act: -5%

How did Cc1ccc(NC(=O)CN2C(=O)c3ccccc3Sc3ccc(C(=O)N4CCOCC4)cc32)cc1F do in these assays?
FLuc counter: -4%

Results for N/C(=N\OC(=O)c1ccc2c(c1)OCO2)c1ccc([N+](=O)[O-])cc1 ?
ELG1 genotoxic: inconclusive; SMN2 splice up: 26%; NPC1 promoter act: inconclusive; FLuc counter: inconclusive; Luc counter: -8%; Rab9 promoter act: inconclusive
